Data taken from PubChem BioAssay AID2162 (National Center for Advancing Translational Sciences (NCATS), 2009).
Records with an inconclusive call do not appear. Unmarked numbers belong to inactive results. Active and inactive are the calls of the source. The call rests on the fitted dose curve; in most records, active means well fitted inhibition curve with a large enough effect; inconclusive means small, poorly fitted or top-dose-only effect; inactive means flat fitted curve, though single readings scatter.

target: Polyunsaturated fatty acid lipoxygenase ALOX12 (Homo sapiens) (UniProt P18054); experiment: Confirmation qHTS Assay for Inhibitors of 12-hLO (12-human lipoxygenase); settings: purified 12-hLO, xylenol orange absorbance; activity change, negative = inhibition: hits give low values
Source text: Assay Provider: Holman, T.R., University of California, Santa Cruz Screening Center PI: Austin, Christopher P. Screening Center: NIH Chemical Genomics Center Human lipoxygenase 12hLO is a member of the closely related lipoxygenase family of enzymes which catalyze the site-specific oxidation of arachidonic acid to various hormone precursor molecules and as such is a candidate for drug development in a variety of disease areas, such as cancer and inflammation. Inhibition of 12hLO activity was screened by utilizing arachidonic acid as a substrate. The extent of hydroperoxide product formation was measured by a secondary chromogenic reaction in which xylenol orange (XO, Sigma-Aldrich, cat. number 39,818-7) reacts with the ferric ions produced from the reaction between the hydroperoxide and ferrous ions. The Fe(III)-XO complex is characterized with red-shifted absorbance at 560 nm. A purified preparation of human 12hLO was supplied by Professor Ted Holman, University of California, Santa Cruz. This assay includes some confirmation and follow-up compounds for related primary screening assay AID 1452.
Assay Protocol: Buffer: 25 mM Hepes pH 7.0, 0.01% Triton X-100. Reagents/Controls: Buffer in columns 3 and 4 as negative control (no enzyme). Substrate solution: 40 uM arachidonic acid (Sigma-Aldrich, St. Louis, MO) final concentration dispensed throughout the plate. Enzyme: 150 nM 12hLO final concentration in columns 1, 2, 5-48. Column 1 is neutral (100% activity). Column 2 contained pin-transferred titration of NDGA (nordihidroguaiaretic acid, Sigma-Aldrich, N 5023, top concentration 20 mM in DMSO, then 1:3 dilution in duplicate). (Dilution factor: 23 nL into 4 uL.) Chromogenic detection reagent (divalent iron/xylenol orange, Fe-XO): 200 uM xylenol orange plus 300 uM ferrous ammonium sulfate prepared freshly in 50 mM sulfuric acid. Assay Steps: Three uL of enzyme were dispensed to 1536-well Greiner black clear bottom plates. Compounds and controls (23 nL) were transferred via Kalypsys PinTool. The plates were incubated for 15 min at room temperature, and then 1 uL of substrate solution was added to start the reaction. After room temperature incubation for 30 minutes, 4 uL of Fe-XO solution was added to each well and the plates were incubated for 30 min. The absorbance at 405 and 573 nm were measured using ViewLux (Perkin-Elmer) High-throughput CCD imager and absorbance protocol settings. The 573-to-405 absorbance ratio was used to compute reaction progress.

Polyunsaturated fatty acid lipoxygenase ALOX12 (Homo sapiens), sequence (P18054 whole entry, looked up): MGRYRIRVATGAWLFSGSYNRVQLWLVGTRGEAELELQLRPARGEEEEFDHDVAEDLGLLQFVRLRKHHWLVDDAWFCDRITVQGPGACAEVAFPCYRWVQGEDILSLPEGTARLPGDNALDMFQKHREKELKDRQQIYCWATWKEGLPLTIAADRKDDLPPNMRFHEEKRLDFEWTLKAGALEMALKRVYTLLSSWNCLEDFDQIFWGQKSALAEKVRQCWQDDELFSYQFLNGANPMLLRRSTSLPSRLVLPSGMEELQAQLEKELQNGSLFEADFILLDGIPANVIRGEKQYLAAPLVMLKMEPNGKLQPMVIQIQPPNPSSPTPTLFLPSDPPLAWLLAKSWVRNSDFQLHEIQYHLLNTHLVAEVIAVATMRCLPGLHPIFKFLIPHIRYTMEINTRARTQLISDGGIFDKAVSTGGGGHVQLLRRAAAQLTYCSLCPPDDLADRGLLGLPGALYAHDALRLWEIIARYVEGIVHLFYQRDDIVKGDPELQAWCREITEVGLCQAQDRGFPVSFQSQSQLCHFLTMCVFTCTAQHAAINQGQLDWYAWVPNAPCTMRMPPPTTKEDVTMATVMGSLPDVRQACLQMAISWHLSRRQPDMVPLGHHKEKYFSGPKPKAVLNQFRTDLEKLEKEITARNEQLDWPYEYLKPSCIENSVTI

Q: How did the activity change, negative = inhibition turn out when `O=C(OCC#CCSc1nnc(-c2cccc3ccccc23)o1)c1cnc[nH]1` was run?
A: Its activity change, negative = inhibition is -8.94%.

Q: Which Potency does the source give for `CC(=O)N1CCN(c2ccc(NCc3cccs3)cc2)CC1` here?
A: Its Potency is 44.7 µM (active).

Q: For `N#Cc1nc(-c2ccc(OCc3ccc(Cl)cc3)cc2)oc1N1CCC(C(N)=O)CC1`, which activity change, negative = inhibition is on record?
A: Its activity change, negative = inhibition is -12.9%.

Q: Which Potency does the source give for `Oc1ccc(CNc2ccccc2)c2cccnc12` here?
A: The Potency was 11.2 µM (active).

Q: How did the activity change, negative = inhibition turn out when `Cc1csc(-c2coc3cc(O)cc(C)c3c2=O)n1` was run?
A: Its activity change, negative = inhibition is -12.2%.

Q: Which Potency does the source give for `Oc1ccc2ccccc2c1CNc1cnc2ccccc2c1` here?
A: The Potency was 5.01 µM (active).

Q: For `COC(=O)c1ccc2c(c1)C(=O)N(C1CCCCC1)C2=O`, which activity change, negative = inhibition is on record?
A: Its activity change, negative = inhibition is -2.91%.

Q: For `CCCCn1c(NC(C)=O)c(C#N)c2nc3ccccc3nc21`, which activity change, negative = inhibition is on record?
A: The activity change, negative = inhibition was -16%.

Q: `Cc1noc(C)c1-c1nc(N(C)Cc2ccco2)c2ccccc2n1` was tested. Which activity change, negative = inhibition did it give?
A: The activity change, negative = inhibition was -12.2%.

Q: `CN(C)c1oc(-c2ccc(OCc3ccccc3)cc2)nc1C#N` was tested. Which activity change, negative = inhibition did it give?
A: Its activity change, negative = inhibition is -20.4%.

Q: With `Cc1cc(/C=N/NC(=O)Cn2c3ccccc3c(=O)c3ccccc32)c(C)n1-c1ccccc1` as the compound, how does the activity change, negative = inhibition read?
A: Its activity change, negative = inhibition is -20.8%.

Q: With `Cc1cc(Nc2nnnn2-c2ccccc2)n(-c2ccc(Cl)cc2)n1` as the compound, how does the activity change, negative = inhibition read?
A: The activity change, negative = inhibition was -12.4%.

Q: `CC(=O)N1CCN(c2ccc(NCc3ccc(C)cc3)cc2)CC1` was tested. Which Potency did it give?
A: The Potency was 22.4 µM (active).

Q: With `CCC(=O)NC(c1cccs1)c1ccc2cccnc2c1O` (stereo not given) as the compound, how does the Potency read?
A: Its Potency is 17.8 µM (active).

Q: Which activity change, negative = inhibition does the source give for `CNc1oc(-c2cccs2)nc1C#N` here?
A: The activity change, negative = inhibition was -10.4%.

Q: With `Cc1ccc(-c2ccc(/C=C3\C(=O)ON=C3c3ccccc3)o2)c([N+](=O)[O-])c1` as the compound, how does the Potency read?
A: Its Potency is 4.47 µM (active).

Q: `Oc1ccccc1C1Nc2cccc3cccc(c23)N1` was tested. Which Potency did it give?
A: The Potency was 39.8 µM (active).

Q: `O=C(NCC#CCSc1nnc(-c2cccc3ccccc23)o1)c1cccs1` was tested. Which activity change, negative = inhibition did it give?
A: The activity change, negative = inhibition was -3.59%.

Q: How did the Potency turn out when `CNc1oc(-c2cccc3ccccc23)nc1C#N` was run?
A: The Potency was 4.47 µM (active).

Q: For `CCC(=O)NC(c1ccc(C)cc1)c1ccc2cccnc2c1O` (stereo not given), which Potency is on record?
A: The Potency was 31.6 µM (active).

Q: Which activity change, negative = inhibition does the source give for `Cc1ccc(OCC(=O)Nc2ccc(N3CCCC3)cc2)cc1C` here?
A: The activity change, negative = inhibition was -27.5%.

Q: For `CCC(=O)NC(c1ccc(C)cc1)c1cc(Cl)c2cccnc2c1O` (stereo not given), which Potency is on record?
A: Its Potency is 28.2 µM (active).

Q: With `COc1cccc(-c2nccc(NCc3ccccc3OC)n2)c1` as the compound, how does the activity change, negative = inhibition read?
A: The activity change, negative = inhibition was -13.1%.

Q: For `CCC(=O)NC(c1cccc(C)c1)c1cc(Cl)c2cccnc2c1O` (stereo not given), which Potency is on record?
A: The Potency was 39.8 µM (active).

Q: How did the activity change, negative = inhibition turn out when `O=C(c1ccncc1)N1CCC2(CCCN(Cc3nccs3)C2)CC1` was run?
A: The activity change, negative = inhibition was -1.82%.

Q: With `O=C(Nc1nc2n(n1)C(c1ccccc1)CC(c1ccc(Cl)cc1)N2)c1ccco1` (stereo not given) as the compound, how does the Potency read?
A: The Potency was 14.1 µM (active).

Q: `N#Cc1nc(-c2cccc3ccccc23)oc1NCC#CCOC(=O)c1cccs1` was tested. Which activity change, negative = inhibition did it give?
A: The activity change, negative = inhibition was -20.1%.

Q: Which Potency does the source give for `CC(=O)N1CCN(c2ccc(NCc3ccccc3)cc2)CC1` here?
A: Its Potency is 31.6 µM (active).

Q: `CCOc1ccc(NS(=O)(=O)c2ccc3[nH]cc(C(=O)N(CC)CC)c(=O)c3c2)cc1` was tested. Which activity change, negative = inhibition did it give?
A: Its activity change, negative = inhibition is -15.5%.

Q: Which activity change, negative = inhibition does the source give for `O=C(OCC#CCSc1nnc(-c2cccc3ccccc23)s1)c1cccs1` here?
A: The activity change, negative = inhibition was -23.7%.

Q: For `CCC(=O)NC(c1cccs1)c1cc(Cl)c2cccnc2c1O` (stereo not given), which Potency is on record?
A: The Potency was 7.94 µM (active).

Q: With `CC(=O)[C@@H]1[C@@H]2C(=O)N(Cc3ccccc3)C(=O)[C@@H]2C2c3ccccc3C=CN21` (stereo not given in full) as the compound, how does the activity change, negative = inhibition read?
A: Its activity change, negative = inhibition is -19.1%.

Q: For `O=C(Nc1nnc(-c2ccco2)s1)C1CCCCC1`, which activity change, negative = inhibition is on record?
A: Its activity change, negative = inhibition is -5.47%.

Q: With `CCC(=O)NC(c1ccc2c(c1)OCO2)c1cc(Cl)c2cccnc2c1O` (stereo not given) as the compound, how does the Potency read?
A: Its Potency is 25.1 µM (active).

Q: For `CCOC(=O)c1c(NC(=O)CN2CCOCC2)sc2c1CCCC2`, which activity change, negative = inhibition is on record?
A: Its activity change, negative = inhibition is -5.92%.

Q: For `CCC(=O)NC(c1ccc(C)s1)c1cc(Cl)c2cccnc2c1O` (stereo not given), which Potency is on record?
A: Its Potency is 39.8 µM (active).

Q: `NC(=O)c1cccc2c3c([nH]c12)CCCC3` was tested. Which activity change, negative = inhibition did it give?
A: Its activity change, negative = inhibition is -10.2%.

Q: With `O=C(OCC#CCSc1nnc(-c2cccc3ccccc23)o1)c1ccc(Cl)cc1` as the compound, how does the activity change, negative = inhibition read?
A: Its activity change, negative = inhibition is -7.17%.

Q: How did the Potency turn out when `CCC(=O)NC(c1ccc(F)cc1)c1cc(Cl)c2cccnc2c1O` (stereo not given) was run?
A: The Potency was 15.8 µM (active).

Q: `COCCSc1ccccc1C(=O)NCc1ccco1` was tested. Which activity change, negative = inhibition did it give?
A: Its activity change, negative = inhibition is -7.73%.
